Consider eleven compounds from PubChem BioAssay (NCI).

SMILES strings stand for the structures. About 83,000 compounds went through this panel and 20% of them were active in at least one assay; those are over-represented in the sample as a whole.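 A percent growth of 40 corresponds to 60% growth inhibition; 0 means no net growth; -100 means all cells died. Active threshold: below 10.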 Unmarked numbers belong to inactive results. Activity calls are given as the source filed them.

Assay in all cases: NCI-60 one-dose screen, 48 h (100 = growth as untreated, 0 = no growth, -100 = all killed)
Conditions in all cases: 10 µM unless noted

Assay [1] relates to SK-MEL-2 melanoma.
Assay [2] concerns EKVX NSCLC.
Assay [3] has as its system SN12C renal.
Assay [4] concerns UO-31 renal.
For assay [5], the system named is TK-10 renal.
Assay [6] relates to CAKI-1 renal.
The subject of assay [7] is A498 renal.
Assay [8] concerns CCRF-CEM leukemia.
Assay [9] has as its system MOLT-4 leukemia.
The test system of assay [10] is ACHN renal.

For `CCSc1sc(-c2ccc(C)cc2)nc1[P+](c1ccccc1)(c1ccccc1)c1ccccc1`, the growth in assay [1] is -56.9% (active); in [2], 6.99% (active); in assay [3], 2.07% (active); in [4], -33% (active); in assay [5], -6.69% (active); in assay [6], -9.03% (active). The growth in [7] is -46.1% (active); in assay [8] it was 8.77% (active); in assay [9], -48.8% (active).
`CCCCC[C@H]1CC=C2C(=O)C(Cl)=C[C@@H]2CC=CCCCC(=O)O[C@@H](CCCCC)CC=C2C(=O)C(Cl)=C[C@@H]2CC=CCCCC(=O)O[C@@H](CCCCC)CC=C2C(=O)C(Cl)=C[C@@H]2CC=CCCCC(=O)O1`: the growth in assay [1] is 91.4% [8 µM]; in assay [2] it was 96.6% [8 µM]; in [3], 43.1% [8 µM]; in assay [4], 76.3% [8 µM]; in [5], 151% [8 µM]; in [10], 69.6% [8 µM]. Moreover, the growth was 106% [8 µM] in assay [7], 7.3% [8 µM] (active) in assay [8] and 10.4% [8 µM] in assay [9].
With `Fc1ccc(Nc2nnc(-c3ccc(Cl)cc3)o2)cc1`, the growth in assay [1] was 106%; in assay [2], 92.1%; in assay [3], 103%; in assay [4] it was 85.4%; in [5], 137%; in assay [6], 92.8%. In addition, the growth in [7] is 92.8%; in assay [8] it was 58.4%; in assay [9], 88.4%.
On to `CN(C)c1ccc(C(=O)c2ccc(N(C)C)c(N)c2)cc1N`, for which the growth was 61.6% in assay [1]; 50.9% in assay [2]; 49.7% in [3]; 64.9% in assay [4]; 67.3% in assay [5]; 41% in [6]. In addition, the growth in assay [7] is 25%; in [8], 36.4%; in assay [9], 24.4%.
As for `COc1ccc2c(c1)c(-c1nc(-c3cn(C)c4ncccc34)cs1)cn2CCCN1CCCCC1`, the growth in assay [1] was 102%; in [2], 61.6%; in assay [3], 76.2%; in assay [4], 62.9%; in assay [5] it was 89.7%; in assay [10] it was 1.33% (active). The values for the growth in assay [7], in assay [8] and in assay [9] were 74.7%, 2.69% (active) and 23.4%, respectively.
Consider `Cc1cc(N(CCCNc2ccnc3cc(Cl)ccc23)Cc2ccco2)nc(Cl)n1`, for which the growth is 65.4% in [1]; 43.5% in assay [2]; 58.8% in [3]; 36.7% in assay [4]; 62.6% in [5]; 64.8% in [10]. Besides, the values for the growth in assay [7], in assay [8] and in [9] were 46.1%, 67.3% and 43.4%, respectively.
`CN(CSc1ccc(Cl)cc1)c1ccc(CSc2ccc(Cl)cc2)cc1`: the growth in assay [1] was 78.1%; in assay [2] it was 86.8%; in assay [3] it was 36.9%; in assay [4] it was 26.6%; in [5] it was 87.1%; in [6], 44.7%. Besides, the results for the growth in assay [7], in assay [8] and in [9] were 71.8%, 6.37% (active) and 8.87% (active), respectively.
With `C/C(=C(/c1ccccc1)c1ccc(N2C(=O)c3cccc4c(NCc5ccccc5)ccc(c34)C2=O)cc1)c1ccccc1`, the growth in assay [1] is 107%; in assay [2], 75.3%; in [3], 92%; in assay [4] it was 68.8%; in assay [5] it was 145%; in assay [6], 84.5%. For the same compound, the growth in [7] is 107%; in [8] it was 89.1%; in assay [9] it was 88.9%.
In the case of `O=C(CCCCCn1c2ccccc2c2c3c(c4c5ccccc5[nH]c4c21)C(=O)N(O)C3=O)N1CCOCC1`, the growth in assay [1] is 72.5%; in [2], 77.7%; in assay [3] it was 57.1%; in assay [4], 29.6%; in assay [5] it was 70.7%; in [6], -22.9% (active). In addition, the growth was 26.9% in assay [7], 5.19% (active) in assay [8] and -14.9% (active) in [9].
Take `COC(=O)[C@]12CC[C@@H](C(=O)/C=C/c3cccnc3)[C@@H]1[C@H]1CC[C@@H]3[C@@]4(C)C/C(=C/c5cccnc5)C(=O)C(C)(C)[C@@H]4CC[C@@]3(C)[C@]1(C)CC2`: the growth in assay [1] is -61.1% (active); in assay [2], -76.3% (active); in assay [3] it was -77.8% (active); in [4], -100% (active); in assay [5], -60.5% (active); in [6], -78.7% (active). For the same compound, the growth in assay [7] is -91.2% (active); in assay [8] it was 0.953% (active); in assay [9] it was -31.3% (active).
For the compound `CCCCC[C@H]1C/C=C2/C(=O)C=C[C@@H]2C/C=C\CCCC(=O)O[C@@H](CCCCC)C/C=C2/C(=O)C=C[C@@H]2C/C=C\CCCC(=O)O1`, the growth in assay [1] was -60% (active); in assay [2], -68.3% (active); in assay [3], -65.7% (active); in [4] it was -97.1% (active); in assay [5], -83.4% (active); in assay [10], -93.4% (active). Besides, the growth was -84.8% (active) in assay [7], -3.81% (active) in [8] and -15.8% (active) in assay [9].
